# Unmarked numbers belong to inactive results.
# Assays:
# Assay in all cases: log2 ratio of Biotin-Ahx-Ub-VS probe labelling (fragment/DMSO); higher = less target engagement (more negative = stronger competition), active = hit call of the paper (q ≤ 0.05, log2 ratio ≤ -1)
# Settings in all cases: compound concentration: 200 uM; treatment time: 3 h
# USP19 = target: T1, USP19 (UniProt O94966)
# T1 sequence (whole entry): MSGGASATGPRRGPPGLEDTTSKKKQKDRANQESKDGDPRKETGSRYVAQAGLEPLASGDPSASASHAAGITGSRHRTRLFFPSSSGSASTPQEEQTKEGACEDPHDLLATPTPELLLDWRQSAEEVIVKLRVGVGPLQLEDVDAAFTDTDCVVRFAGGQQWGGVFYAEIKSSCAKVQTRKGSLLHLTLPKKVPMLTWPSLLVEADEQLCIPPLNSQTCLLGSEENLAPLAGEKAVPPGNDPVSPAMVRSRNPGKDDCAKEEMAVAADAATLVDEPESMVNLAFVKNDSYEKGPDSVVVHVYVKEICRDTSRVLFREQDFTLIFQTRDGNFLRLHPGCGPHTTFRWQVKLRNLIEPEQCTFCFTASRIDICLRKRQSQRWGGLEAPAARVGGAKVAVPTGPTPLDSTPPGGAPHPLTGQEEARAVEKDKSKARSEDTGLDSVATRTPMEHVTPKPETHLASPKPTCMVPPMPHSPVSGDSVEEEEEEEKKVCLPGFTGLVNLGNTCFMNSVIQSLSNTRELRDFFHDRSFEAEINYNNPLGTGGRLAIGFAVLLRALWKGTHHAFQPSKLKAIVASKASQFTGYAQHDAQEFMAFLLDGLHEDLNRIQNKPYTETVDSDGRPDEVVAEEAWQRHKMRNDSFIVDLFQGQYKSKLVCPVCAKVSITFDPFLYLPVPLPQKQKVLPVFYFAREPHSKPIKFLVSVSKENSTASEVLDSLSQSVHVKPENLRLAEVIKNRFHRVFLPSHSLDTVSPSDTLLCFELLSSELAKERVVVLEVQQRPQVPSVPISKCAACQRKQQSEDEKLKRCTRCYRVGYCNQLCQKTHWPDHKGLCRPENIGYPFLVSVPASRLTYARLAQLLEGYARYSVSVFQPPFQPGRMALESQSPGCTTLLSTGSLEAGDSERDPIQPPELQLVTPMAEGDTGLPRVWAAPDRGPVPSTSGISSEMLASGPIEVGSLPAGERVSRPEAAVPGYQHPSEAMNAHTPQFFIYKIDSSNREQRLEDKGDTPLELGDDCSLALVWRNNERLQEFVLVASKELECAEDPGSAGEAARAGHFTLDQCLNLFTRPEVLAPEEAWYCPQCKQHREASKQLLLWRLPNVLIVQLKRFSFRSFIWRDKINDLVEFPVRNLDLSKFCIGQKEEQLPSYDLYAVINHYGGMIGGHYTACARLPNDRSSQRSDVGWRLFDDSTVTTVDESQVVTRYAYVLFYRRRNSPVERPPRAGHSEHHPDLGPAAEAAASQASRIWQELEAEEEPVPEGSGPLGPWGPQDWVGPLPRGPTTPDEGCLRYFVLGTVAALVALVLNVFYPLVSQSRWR
# Method in brief: (§1)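 HEK293T lysate, 495 µg per sample in Tris/CHAPS/IGEPAL buffer with protease inhibitors, was treated in triplicate with fragment at 200 µM or vehicle for 3 h and then with Biotin-Ahx-Ub-VS at 0.5 µM final for 1 h. Labelled DUBs were NeutrAvidin-enriched, digested with LysC and trypsin, and run by diaPASEF LC-MS/MS. Spectronaut label-free quantities were global-median-normalised, and values are average log2 fragment/vehicle ratios by unpaired t-test on proteins with ≥2 unique peptides.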
# USP22 = target: T2, USP22 (UniProt Q9UPT9)
# T2 sequence (whole entry): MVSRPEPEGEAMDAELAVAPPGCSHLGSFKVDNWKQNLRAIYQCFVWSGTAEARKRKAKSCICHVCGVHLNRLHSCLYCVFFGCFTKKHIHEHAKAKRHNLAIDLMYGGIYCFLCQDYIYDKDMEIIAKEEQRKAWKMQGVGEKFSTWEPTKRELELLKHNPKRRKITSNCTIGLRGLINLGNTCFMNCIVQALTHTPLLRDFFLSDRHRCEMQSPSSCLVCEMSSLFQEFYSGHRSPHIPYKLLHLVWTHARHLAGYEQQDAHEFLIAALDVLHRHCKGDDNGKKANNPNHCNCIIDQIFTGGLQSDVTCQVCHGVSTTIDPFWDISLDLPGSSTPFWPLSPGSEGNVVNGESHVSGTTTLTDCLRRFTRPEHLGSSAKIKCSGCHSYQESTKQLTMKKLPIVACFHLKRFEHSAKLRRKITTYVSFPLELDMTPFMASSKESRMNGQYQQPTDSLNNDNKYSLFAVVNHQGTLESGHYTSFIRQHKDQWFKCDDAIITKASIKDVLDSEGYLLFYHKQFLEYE
# Method in brief: as §1
# USP24 = USP24 (UniProt Q9UPU5)
# Chain of USP24 (Q9UPU5 whole entry): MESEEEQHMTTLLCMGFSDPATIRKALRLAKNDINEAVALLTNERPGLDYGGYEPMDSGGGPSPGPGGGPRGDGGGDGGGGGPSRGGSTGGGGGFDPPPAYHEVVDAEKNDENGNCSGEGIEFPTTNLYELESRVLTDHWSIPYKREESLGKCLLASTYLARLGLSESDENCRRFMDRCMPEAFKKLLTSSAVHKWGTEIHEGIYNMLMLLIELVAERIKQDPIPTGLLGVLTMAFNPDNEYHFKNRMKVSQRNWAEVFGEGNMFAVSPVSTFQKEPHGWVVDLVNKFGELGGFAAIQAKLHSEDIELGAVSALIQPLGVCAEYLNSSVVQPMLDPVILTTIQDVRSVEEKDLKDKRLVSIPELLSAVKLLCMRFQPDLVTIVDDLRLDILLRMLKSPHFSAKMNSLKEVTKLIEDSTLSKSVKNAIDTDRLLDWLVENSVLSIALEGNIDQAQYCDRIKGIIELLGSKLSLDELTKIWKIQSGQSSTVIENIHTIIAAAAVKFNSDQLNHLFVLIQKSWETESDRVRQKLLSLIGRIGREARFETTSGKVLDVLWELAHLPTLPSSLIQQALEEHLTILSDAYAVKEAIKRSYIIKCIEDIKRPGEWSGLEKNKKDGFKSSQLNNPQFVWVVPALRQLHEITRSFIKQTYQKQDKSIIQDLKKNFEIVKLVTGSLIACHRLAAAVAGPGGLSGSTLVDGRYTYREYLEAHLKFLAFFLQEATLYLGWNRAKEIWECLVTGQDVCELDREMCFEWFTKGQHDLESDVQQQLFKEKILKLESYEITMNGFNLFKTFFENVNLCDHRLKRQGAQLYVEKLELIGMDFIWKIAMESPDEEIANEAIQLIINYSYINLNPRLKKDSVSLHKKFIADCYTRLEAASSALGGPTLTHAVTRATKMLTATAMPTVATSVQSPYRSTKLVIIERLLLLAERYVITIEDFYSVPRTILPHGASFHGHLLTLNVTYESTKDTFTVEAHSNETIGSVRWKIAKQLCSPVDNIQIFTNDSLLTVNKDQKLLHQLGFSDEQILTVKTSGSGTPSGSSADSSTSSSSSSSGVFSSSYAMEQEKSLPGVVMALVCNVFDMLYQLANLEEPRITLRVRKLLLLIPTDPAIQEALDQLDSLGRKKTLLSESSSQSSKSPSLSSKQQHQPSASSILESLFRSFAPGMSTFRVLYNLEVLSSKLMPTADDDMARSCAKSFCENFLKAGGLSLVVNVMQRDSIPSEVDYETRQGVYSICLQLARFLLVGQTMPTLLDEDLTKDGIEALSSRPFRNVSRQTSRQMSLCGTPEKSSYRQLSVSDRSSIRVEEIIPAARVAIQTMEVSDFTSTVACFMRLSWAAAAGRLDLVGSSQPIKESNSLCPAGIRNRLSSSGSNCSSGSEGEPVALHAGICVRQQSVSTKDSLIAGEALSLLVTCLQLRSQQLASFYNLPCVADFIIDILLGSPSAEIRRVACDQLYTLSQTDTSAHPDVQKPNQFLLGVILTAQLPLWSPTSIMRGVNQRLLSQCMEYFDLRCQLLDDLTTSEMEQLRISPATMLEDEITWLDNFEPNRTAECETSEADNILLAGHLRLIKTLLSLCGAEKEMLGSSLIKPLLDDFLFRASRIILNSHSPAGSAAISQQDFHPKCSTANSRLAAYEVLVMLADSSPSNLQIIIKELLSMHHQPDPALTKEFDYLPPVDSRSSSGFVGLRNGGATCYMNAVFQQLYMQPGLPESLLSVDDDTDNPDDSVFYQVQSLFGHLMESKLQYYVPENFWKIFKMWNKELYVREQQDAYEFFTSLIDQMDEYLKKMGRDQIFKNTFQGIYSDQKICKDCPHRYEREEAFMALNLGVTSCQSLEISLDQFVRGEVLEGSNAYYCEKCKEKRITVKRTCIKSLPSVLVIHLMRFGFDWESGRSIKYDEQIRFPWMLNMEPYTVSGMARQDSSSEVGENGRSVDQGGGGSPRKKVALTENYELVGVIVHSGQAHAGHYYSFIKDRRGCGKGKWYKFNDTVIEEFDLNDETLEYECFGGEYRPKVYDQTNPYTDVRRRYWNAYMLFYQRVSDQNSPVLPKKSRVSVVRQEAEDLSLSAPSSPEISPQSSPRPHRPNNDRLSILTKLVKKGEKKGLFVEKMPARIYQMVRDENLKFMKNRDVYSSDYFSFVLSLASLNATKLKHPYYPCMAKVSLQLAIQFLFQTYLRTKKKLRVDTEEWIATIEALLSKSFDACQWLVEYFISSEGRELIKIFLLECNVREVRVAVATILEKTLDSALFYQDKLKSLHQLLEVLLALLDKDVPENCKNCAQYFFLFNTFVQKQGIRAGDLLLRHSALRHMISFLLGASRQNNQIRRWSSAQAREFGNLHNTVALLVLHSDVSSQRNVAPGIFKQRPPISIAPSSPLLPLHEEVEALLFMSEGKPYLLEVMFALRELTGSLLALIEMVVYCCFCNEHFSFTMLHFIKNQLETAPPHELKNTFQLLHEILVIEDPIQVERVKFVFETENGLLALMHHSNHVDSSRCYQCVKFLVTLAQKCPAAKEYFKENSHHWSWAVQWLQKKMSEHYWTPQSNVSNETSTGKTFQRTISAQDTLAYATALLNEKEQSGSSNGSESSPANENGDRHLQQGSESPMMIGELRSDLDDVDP
# Method in brief: as §1
# USP25 = target: T3, USP25 (UniProt Q9UHP3)
# T3 sequence (whole entry): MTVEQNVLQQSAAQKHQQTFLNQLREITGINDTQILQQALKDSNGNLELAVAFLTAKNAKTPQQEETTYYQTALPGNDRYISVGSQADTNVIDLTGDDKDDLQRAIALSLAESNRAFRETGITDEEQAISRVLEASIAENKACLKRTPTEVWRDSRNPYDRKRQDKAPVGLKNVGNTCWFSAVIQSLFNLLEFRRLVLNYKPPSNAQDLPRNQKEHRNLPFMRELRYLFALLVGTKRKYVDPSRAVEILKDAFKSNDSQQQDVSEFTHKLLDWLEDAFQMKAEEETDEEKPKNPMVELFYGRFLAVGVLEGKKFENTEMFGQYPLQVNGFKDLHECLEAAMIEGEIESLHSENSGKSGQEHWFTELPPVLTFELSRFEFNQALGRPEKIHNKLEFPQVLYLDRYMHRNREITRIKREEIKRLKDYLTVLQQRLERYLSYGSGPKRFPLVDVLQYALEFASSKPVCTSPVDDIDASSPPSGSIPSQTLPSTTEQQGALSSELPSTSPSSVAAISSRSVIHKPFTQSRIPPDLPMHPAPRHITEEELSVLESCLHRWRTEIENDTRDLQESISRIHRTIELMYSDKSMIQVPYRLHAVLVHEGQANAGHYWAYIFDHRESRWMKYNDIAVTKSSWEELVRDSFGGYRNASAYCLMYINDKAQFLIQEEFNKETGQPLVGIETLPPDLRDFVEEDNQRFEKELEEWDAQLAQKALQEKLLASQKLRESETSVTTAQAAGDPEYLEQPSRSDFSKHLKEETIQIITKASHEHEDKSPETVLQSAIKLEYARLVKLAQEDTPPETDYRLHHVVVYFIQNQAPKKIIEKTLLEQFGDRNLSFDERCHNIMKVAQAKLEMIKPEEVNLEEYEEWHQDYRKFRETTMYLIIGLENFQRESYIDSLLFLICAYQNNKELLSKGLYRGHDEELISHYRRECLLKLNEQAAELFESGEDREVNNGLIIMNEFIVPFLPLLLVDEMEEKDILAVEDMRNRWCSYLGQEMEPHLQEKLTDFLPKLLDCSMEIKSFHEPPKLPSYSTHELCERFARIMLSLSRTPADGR
# Method in brief: as §1
# USP28 = target: T4, USP28 (UniProt Q96RU2)
# T4 sequence (whole entry): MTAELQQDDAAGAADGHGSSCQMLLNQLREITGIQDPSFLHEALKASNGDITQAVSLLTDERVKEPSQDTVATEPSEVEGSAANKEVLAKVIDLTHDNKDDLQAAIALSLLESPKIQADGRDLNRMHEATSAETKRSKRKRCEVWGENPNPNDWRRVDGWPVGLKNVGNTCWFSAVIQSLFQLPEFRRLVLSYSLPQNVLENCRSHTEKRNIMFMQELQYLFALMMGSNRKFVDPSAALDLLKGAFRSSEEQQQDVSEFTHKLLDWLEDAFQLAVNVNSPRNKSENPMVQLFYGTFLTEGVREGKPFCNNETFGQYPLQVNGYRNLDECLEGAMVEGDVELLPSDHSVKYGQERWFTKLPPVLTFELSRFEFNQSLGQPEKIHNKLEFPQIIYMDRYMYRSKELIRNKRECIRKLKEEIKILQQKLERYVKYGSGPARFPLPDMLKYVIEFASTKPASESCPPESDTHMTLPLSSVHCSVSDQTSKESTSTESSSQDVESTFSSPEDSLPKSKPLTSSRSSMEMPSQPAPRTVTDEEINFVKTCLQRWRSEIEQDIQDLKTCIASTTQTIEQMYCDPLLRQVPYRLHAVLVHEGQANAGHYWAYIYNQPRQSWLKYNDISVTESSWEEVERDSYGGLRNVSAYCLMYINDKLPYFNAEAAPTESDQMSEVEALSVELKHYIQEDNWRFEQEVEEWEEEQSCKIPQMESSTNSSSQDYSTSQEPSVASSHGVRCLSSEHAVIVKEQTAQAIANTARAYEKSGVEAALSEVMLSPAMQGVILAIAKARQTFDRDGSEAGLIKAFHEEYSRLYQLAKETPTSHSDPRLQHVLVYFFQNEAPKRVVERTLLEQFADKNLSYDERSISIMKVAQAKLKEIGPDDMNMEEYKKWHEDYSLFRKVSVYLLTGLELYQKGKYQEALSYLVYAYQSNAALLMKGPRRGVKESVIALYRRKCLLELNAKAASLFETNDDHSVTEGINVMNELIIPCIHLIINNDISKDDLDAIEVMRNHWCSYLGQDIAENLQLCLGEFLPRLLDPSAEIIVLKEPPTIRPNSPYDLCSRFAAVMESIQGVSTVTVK
# Method in brief: as §1
smiles,measurement,setting,value
CC(NC(=O)CCl)c1csc(-c2ccccc2)n1.Cl (stereo not given),log2 ratio of Biotin-Ahx-Ub-VS probe labelling,USP19,-0.563
same,log2 ratio of Biotin-Ahx-Ub-VS probe labelling,USP22,-0.723
same,log2 ratio of Biotin-Ahx-Ub-VS probe labelling,USP24,-0.822
same,log2 ratio of Biotin-Ahx-Ub-VS probe labelling,USP25,-0.638
same,log2 ratio of Biotin-Ahx-Ub-VS probe labelling,USP28,-1.79 (active)

# Source: the supplement of paper PMC11732987, “Enantioselective OTUD7B fragment discovery through chemoproteomics screening and high-throughput optimisation” (Communications Chemistry, 2025)
